Source: PubChem BioAssay AID624255 (Broad Institute, 2012)
Several values for one entry are separate records, joined by “and”; a condition that tells them apart may be missing. Equal entries are not always repeated. Out of some 77,000 compounds screened, about 4,600 (6%) were called active. About 1% were inconclusive and are not listed. The entries come from a sample that favours actives as a whole. A number with no mark means an inactive call.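 The calls were made as follows: active = mean inhibition above about 93%, with at least 55% of replicates each passing it (limit read from the data, passing the limit was not always enough); inconclusive = only one of those two conditions holds; inactive = neither condition holds.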

Experiment: growth inhibition of T. cruzi in host fibroblasts – cell-based, beta-gal Tulahuen parasites, NIH3T3 host, luminescence, primary screen (AID 624255)
Details: T. cruzi beta-gal in NIH3T3, GalScreen luminescence, 90 h; at 8.34 µM; active compounds read high

| Structure (SMILES) | inhibition |
| --- | --- |
| O=C(Nc1ccc(F)cc1)N1CCCCN2[C@H](CO)[C@H](c3ccc(-c4ccncc4)cc3)[C@@H]2C1 | 67.2% |
| C[C@@H]1CN([C@H](C)CO)S(=O)(=O)c2ccc(C#CC3CCCC3)cc2O[C@@H]1CN(C)Cc1cccnc1 | 118% (active) |
| COc1cccc(-c2ccc3c(c2)[C@H]2[C@H](CCN2C(=O)c2ccc(F)cc2)[C@@H](CO)N3)c1 | 32.4% |
| CCCNC(=O)[C@@H]1[C@@H](CO)[C@@H]2Cn3c(ccc(/C=C/c4ccccc4)c3=O)[C@H]1N2CCC | 59.6% |
| Cn1cnc(S(=O)(=O)N2C[C@@H](O)COC[C@@H]3O[C@H](CC(=O)NCc4ccc(F)cc4)CC[C@H]32)c1 | -30.6% |
| CCCNC(=O)[C@@H]1[C@@H](CO)[C@@H]2Cn3c(cccc3=O)[C@H]1N2C(=O)Nc1cc(F)ccc1F | 81.1% |
| CO[C@H]1CN(C)C(=O)c2cc(NC(=O)Nc3cccc(F)c3)ccc2OC[C@H](C)N(C(C)=O)C[C@H]1C | 26.3% |
| CS(=O)(=O)Nc1ccc2c(c1)[C@H]1C[C@H](CC(=O)NCc3ccc(Oc4ccccc4)cc3)O[C@H](CO)[C@H]1O2 | 3.92% |
| CO[C@@H]1CN(C)C(=O)c2ccc(NC(=O)c3ccc(F)cc3)cc2OC[C@H](C)NC[C@@H]1C | -9.72% |
| COCC#Cc1ccc([C@H]2[C@H](CO)N3CCCCN(Cc4ccncc4)C[C@@H]23)cc1 | 37.4% |
| C[C@@H]1CN([C@@H](C)CO)S(=O)(=O)c2ccc(-c3cccc(F)c3)cc2O[C@@H]1CN(C)S(=O)(=O)c1ccccc1 | 117% (active) |
| O=C(C[C@H]1CC[C@@H]2[C@H](COC[C@H](O)CN2Cc2ccc(Oc3ccccc3)cc2)O1)N1CCN(c2ccccc2)CC1 | 117% (active) |
| COc1ccc(CN(C)C[C@@H]2OCCCC[C@H](C)Oc3ccc(NS(C)(=O)=O)cc3C(=O)N([C@@H](C)CO)C[C@H]2C)cc1 | 0.374% |
| CC(=O)N1CC[C@@H]2[C@@H](CO)N(C)c3ccc(-c4ccc(C#N)cc4)cc3[C@@H]21 | 52.3% |
| C[C@H](CO)N1C[C@H](C)[C@H](CN(C)C(=O)CCC(F)(F)F)OCCCC[C@H](C)Oc2ccc(NS(C)(=O)=O)cc2C1=O | -3.61% |
| CCNC(=O)[C@H]1[C@H](CO)[C@H]2Cn3c(cccc3=O)[C@H]2N1C(=O)C1CCCC1 | -9.09% |
| CC(=O)Nc1ccc2c(c1)C(=O)N(C)[C@H]1CC[C@H](CC(=O)NCc3ccccc3Cl)O[C@H]1CO2 | -40.6% |
| C/C=C/c1cnc2c(c1)C(=O)N([C@@H](C)CO)C[C@@H](C)[C@@H](CN(C)C(=O)C1CCOCC1)O2 | -31.5% |
| O=C(C[C@H]1CC[C@H]2[C@@H](COC[C@@H](O)CN2S(=O)(=O)c2cccc(Cl)c2)O1)NC1CCCC1 | -59.2% |

| Structure (SMILES) | inhibition |
| --- | --- |
| COc1ccc(CN(C)C[C@@H]2OCCCC[C@H](C)Oc3ccc(NS(=O)(=O)c4cccs4)cc3C(=O)N([C@H](C)CO)C[C@@H]2C)cc1 | 44.9% |
| O=C(CC1CC1)N1[C@H](CO)[C@@H]2c3ccccc3N(S(=O)(=O)c3ccc(F)cc3)C[C@@H]21 | 18.3% |
| COc1cccc(-c2ccc3n(c2=O)C[C@@H]2[C@@H](CO)[C@H](C(=O)NCC4CC4)N(C(=O)NC(C)C)[C@H]32)c1 | -3.92% |
| O=C(CN1CCOCC1)N1CCCCN2[C@H](CO)[C@H](c3ccc(-c4ccccc4)cc3)[C@@H]2C1 | 102% (active) |
| CO[C@H]1CN(C)C(=O)c2cc(NC(=O)C3CCCCC3)ccc2OC[C@H](C)N(C(=O)c2ccccc2)C[C@H]1C | 7.09% |
| C[C@H](CO)N1C[C@H](C)[C@H](CN(C)Cc2ccccc2)Oc2ncc(-c3ccccc3)cc2C1=O | 23.4% and 14.8% |
| CCC(=O)Nc1ccc2c(c1)C(=O)N(C)[C@@H]1CC[C@@H](CC(=O)N[C@@H](C)c3ccccc3)O[C@@H]1CO2 | 29.7% |
| COCC#Cc1ccc2c(c1)O[C@@H](CN(C)S(C)(=O)=O)[C@H](C)CN([C@H](C)CO)S2(=O)=O | 2.15% |
| COc1ccc(S(=O)(=O)N2CCCCN3[C@@H](CO)[C@@H](c4ccc(C#CCC(C)C)cc4)[C@@H]3C2)cc1 | 34.4% |
| CC(=O)N1[C@H](CN(CC2CCC2)C(=O)CN(C)C)[C@@H](c2ccccc2)[C@@H]1CO | 54.9% |
| C[C@@H]1CCCCO[C@@H](CN(C)Cc2ccc(C(F)(F)F)cc2)[C@H](C)CN([C@H](C)CO)C(=O)c2cc(NS(=O)(=O)c3ccc(F)cc3)ccc2O1 | 56.1% |
| C[C@@H]1CCCCO[C@@H](CN(C)S(C)(=O)=O)[C@H](C)CN([C@@H](C)CO)C(=O)c2cc(NS(=O)(=O)c3ccc(F)cc3)ccc2O1 | -87.8% |
| COc1ccc(S(=O)(=O)N(C)C[C@H]2OCCCC[C@H](C)Oc3ccc(NS(=O)(=O)c4ccc(F)cc4)cc3C(=O)N([C@@H](C)CO)C[C@@H]2C)cc1 | 108% (active) |
| O=S(=O)(Cc1ccccc1)N1CCCCN2[C@@H](CO)[C@@H](c3ccc(-c4ccc(F)cc4)cc3)[C@@H]2C1 | 98.2% (active) |
| COc1ccccc1-c1ccc2c(c1)[C@H]1[C@H](CCN1S(=O)(=O)c1ccccc1)[C@@H](CO)N2 | 77.3% |
| COc1ccc(C#Cc2cnc3c(c2)C(=O)N([C@H](C)CO)C[C@H](C)[C@H](CN(C)S(=O)(=O)c2ccc(F)cc2)O3)cc1OC | 104% |
| CN1c2ccc(-c3ccccc3)cc2[C@@H]2[C@@H](CCN2C(=O)c2ccncc2)[C@@H]1CO | 103% (active) |
| CO[C@@H]1CN(C)C(=O)c2ccc(NC(=O)c3ccc(F)cc3)cc2OC[C@H](C)N(C(=O)c2ccc(F)cc2)C[C@@H]1C | 33.4% |
| COc1ccc(S(=O)(=O)Nc2ccc3c(c2)C(=O)N([C@@H](C)CO)C[C@H](C)[C@@H](CN(C)Cc2ccc(C(F)(F)F)cc2)O3)cc1 | 105% (active) |

| Structure (SMILES) | inhibition |
| --- | --- |
| C[C@@H]1CN([C@@H](C)CO)C(=O)c2cc(NC(=O)C3CCCCC3)ccc2O[C@@H](C)CCCCO[C@@H]1CN(C)C(=O)Nc1ccccc1 | 3.47% |
| C[C@H]1CN([C@@H](C)CO)S(=O)(=O)c2ccc(C#CCN(C)C)cc2O[C@@H]1CN(C)Cc1ccc(F)cc1 | 115% (active) |
| CCCC#Cc1ccc2c(c1)O[C@@H](CN(C)CCC)[C@@H](C)CN([C@H](C)CO)S2(=O)=O | 63.4% |
| C[C@@H](O)C#Cc1ccc([C@@H]2[C@H](CO)N3CCCCN(S(=O)(=O)c4ccccc4)C[C@@H]23)cc1 | 107% (active) |
| CC=Cc1ccc2n(c1=O)C[C@H]1[C@H](CO)[C@@H](C(=O)NCc3ccncc3)N(Cc3cncnc3)[C@@H]21 (mixture of isomers) | 37.5% |
| COc1ccccc1C#Cc1cnc2c(c1)C(=O)N([C@@H](C)CO)C[C@@H](C)[C@H](CN(C)C(=O)CN(C)C)O2 | 36.2% |
| O=C(Cc1ccccn1)NCC[C@H]1CC[C@@H](NS(=O)(=O)c2ccc(F)cc2)[C@H](CO)O1 | 13.9% |
| C[C@@H]1CCCCO[C@@H](CN(C)S(=O)(=O)c2ccc(Cl)cc2)[C@H](C)CN([C@@H](C)CO)C(=O)c2cc(NC(=O)Cc3ccccc3)ccc2O1 | 98.6% (active) |
| COc1cccc(NC(=O)C[C@@H]2CC[C@H]3[C@@H](COc4ccc(NC(=O)C5CCOCC5)cc4C(=O)N3C)O2)c1 | 24.1% |
| O=C(C[C@H]1C[C@@H]2c3cc(NC(=O)c4ccc5c(c4)OCO5)ccc3O[C@@H]2[C@@H](CO)O1)NCc1cccnc1 | -76.9% |
| COc1cccc(C(=O)Nc2ccc3c(c2)C(=O)N(C)[C@@H]2CC[C@H](CC(=O)NCC4CC4)O[C@@H]2CO3)c1 | 22.9% |
| CC(C)CC#Cc1cnc2c(c1)C(=O)N([C@H](C)CO)C[C@H](C)[C@H](CN(C)CC1CCOCC1)O2 | 60.8% |
| COc1ccc(CN(C)C[C@H]2Oc3ccc(NC(=O)Cc4ccccc4)cc3CC(=O)N([C@@H](C)CO)C[C@@H]2C)cc1 | 74% |
| Cc1cccc(-c2ccc([C@H]3[C@H](CO)N4CCCCN(S(=O)(=O)c5cn(C)cn5)C[C@@H]34)cc2)c1 | 41.5% |
| CCCNC(=O)C[C@@H]1CC[C@@H]2[C@H](COc3ccc(NC(=O)C4CCOCC4)cc3C(=O)N2C)O1 | 47.3% |
| O=C(C[C@H]1CC[C@H]2[C@@H](COC[C@@H](O)CN2CCC(F)(F)F)O1)NCc1ccc2c(c1)OCO2 | -35.7% |
| C[C@H]1CN([C@@H](C)CO)C(=O)c2cc(C#Cc3ccccc3F)cnc2O[C@H]1CN(C)C | 87.2% |
| CO[C@H]1CC[C@@H]2CCOc3c(C#N)cccc3C(=O)N(C)C[C@H](C)C(=O)N(C)C[C@H]1O2 | 30.6% |
| C[C@@H]1CN([C@@H](C)CO)S(=O)(=O)c2ccc(C#CC3CCCC3)cc2O[C@H]1CN(C)S(C)(=O)=O | -41.8% |
